This passage reports growth results from PubChem BioAssay (NCI).

This is part of a sample that, as a whole, favours compounds with a hit. Of some 83,000 tested, about 20% had one in any assay.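 Testing used 96-well plates and a 48-hour single-concentration exposure. Example: -40 means 40% of the starting cells died.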 The source made the active and inactive calls. How the source made its calls: active means growth percent below 10; inactive means the rest.

The subject of the assay is SK-OV-3 ovarian. The experiment in a line: NCI-60 one-dose screen, 48 h (100 = growth as untreated, 0 = no growth, -100 = all killed). Particulars: 10 µM unless noted.
On to `COc1cc(Cn2c(SCCC(=O)Nc3ccc(F)cc3)nc3ccccc3c2=O)cc(OC)c1OC`, for which the growth is 95% (inactive).

In the case of `O=C(O)c1cn(C2CC2)c2cc(N3CCN(S(=O)(=O)c4ccc(Cl)c(Cl)c4)CC3)c(F)cc2c1=O`, the growth is 26.8% (inactive).

For `COc1cc(NCCCN=C(N)NC(N)=NC(C)C)c2ncccc2c1`, the growth was 93.7% (inactive).

As to `O=C(O)c1cccc([N+](=O)[O-])c1/C=C/c1ccccc1`, the growth was 94.6% (inactive).

`NC(CC(N)C(=O)O)C(=O)O` (stereo not drawn): the growth was 111% (inactive).

Turning to `O=C(O)c1ccc(-n2c(=O)c3ccccc3c3ccccc3c2=O)cc1`, the growth is 101% (inactive).

Regarding `COc1cc(Cn2c(SCC(=O)Nc3ccc(Cl)cc3)nc3ccccc3c2=O)cc(OC)c1OC`, the growth was 68.2% (inactive).

Turning to `CN(C)c1ncc(-c2ccc(C(F)(F)F)cc2)c(NC2CCCCCC2)n1`, the growth is 83.1% (inactive).

`Nc1c(C(=O)Nc2ccccc2)sc2nc3c(cc12)CCCCC3`: the growth was 17.1% (inactive).

Consider `CCn1cc(C(=O)O)c(=O)c2cc(F)c(N3CCN(S(=O)(=O)c4c(C)cc(C)cc4C)CC3)cc21`, for which the growth is 101% (inactive).

On to `CCn1cc(C(=O)O)c(=O)c2cc(F)c(N3CCN(S(=O)(=O)c4ccc(Cl)cc4Cl)CC3)cc21`, for which the growth is 1.7% (active).

Take `COC12CC(=O)C(C(C)=O)=C(O)C1(C)c1c(O)c(C)c(O)c(C(C)=O)c1O2` (stereo not drawn): the growth is 104% (inactive).

Take `CCCC(C(=O)OCC)C(C)OC(=O)OCC` (stereo not drawn): the growth was 95.5% (inactive).

For the compound `NC(=O)NC(=O)/C=C/C(=O)OCCCl`, the growth was 105% (inactive).

On to `Cc1ccc(C2=NN(c3ccc(S(=O)(=O)NC(=O)NCc4ccccc4)cc3)C(c3ccc(N(C)C)cc3)C2)c(C)c1` (stereo not drawn), for which the growth is 88.3% (inactive).

In the case of `COc1ccc(-c2cn[nH]c2-c2cc(OC)c3c(c2)OCO3)cc1`, the growth is -1.1% (active).

Turning to `CCCCCCCCCCCCNC(=S)N/N=C/c1ccc(Cl)c(Cl)c1`, the growth is 114% (inactive).

With `Oc1ccc(Cl)cc1-c1cc(-c2ccc(Cl)cc2)n[nH]1`, the growth was 79% (inactive).

For the compound `COc1cc(NC(=O)CSc2nc3ccc(C)cc3c(=O)n2-c2ccccc2)cc(OC)c1OC`, the growth is 107% (inactive).

In the case of `Clc1nc(-c2cccnc2)nc2sc3c(c12)CCCCCC3`, the growth was 102% (inactive).

Take `CCCCCCCCCCCCCCCCC(Br)C(=O)O` (stereo not drawn): the growth is 118% (inactive).

As to `CCN(Cc1ccccc1)c1ccc(SC#N)cc1`, the growth was 107% (inactive).

As to `CCCCCC(=O)OCc1ccccc1`, the growth was 93.7% (inactive).

`COc1ccc(S(=O)(=O)N2CCN(c3cc4c(cc3F)c(=O)c(C(=O)O)cn4C3CC3)CC2)c(OC)c1`: the growth is 98.6% (inactive).

For the compound `COc1cc2nc(N3CCC[C@@H](NC4=CC(=O)c5ccccc5C4=O)C3)nc(N)c2cc1OC`, the growth is 112% (inactive).

On to `COc1ccccc1CNCCCN1C(=O)c2ccc3c4c(ccc(c24)C1=O)C(=O)N(CCCNCCCCNCCCCN)C3=O`, for which the growth was 28% (inactive).

For the compound `Cc1cc(C)c(S(=O)(=O)N2CCN(c3cc4c(cc3F)c(=O)c(C(=O)O)cn4C3CC3)CC2)c(C)c1`, the growth was 81.6% (inactive).

As to `COc1ccc(NC(=O)CSc2nc3ccccc3c(=O)n2-c2ccccc2C(F)(F)F)c(OC)c1OC`, the growth was 89.4% (inactive).

Consider `CNC(C)=O`, for which the growth was 102% (inactive).

Take `CCN(CC)P(=O)(N(CC)CC)N(CCCSC/C=C(\C)CC/C=C(\C)CCC=C(C)C)CCCN1CCN(C)CC1`: the growth is 103% (inactive).

Regarding `COc1ccc(NC(=O)CSc2nc3ccc(Cl)cc3c(=O)n2-c2ccccc2C(F)(F)F)c(OC)c1OC`, the growth was 30.2% (inactive).

As for `O=S(=O)(O)CCl`, the growth is 107% (inactive).

Turning to `COc1ccc(OC)c(C(=O)c2oc3ccc(Br)cc3c2N)c1`, the growth is -6.27% (active).

Take `COc1cc(NCCN=C(N)NC(N)=NC(C)C)c2ncccc2c1`: the growth was 92.3% (inactive).

On to `CC(=O)Nc1nc(C(=O)N2N=C(C)/C(=C/c3cccs3)C2=O)cs1`, for which the growth is 99.4% (inactive).

For `CC(C)[C@H](CO)Nc1nc(Nc2ccc(C(=O)NCCNS(=O)(=O)c3cccc4c(N(C)C)cccc34)c(Cl)c2)c2ncn(C(C)C)c2n1`, the growth is 72.8% (inactive).

For `CCn1cc(C(=O)O)c(=O)c2cc(F)c(N3CCN(S(=O)(=O)c4cccc5ccccc45)CC3)cc21`, the growth was 15.6% (inactive).

As to `O=C1Nc2ccc(Br)cc2C1=N/C=c1\[nH]c(=O)/c(=C/c2ccc(Cl)cc2)s1`, the growth is 91.4% (inactive).
